Compounds with a hit are over-represented: about 27% of the library has one in this group of screens.
CYP2C19 inh: blockers of cytochrome P450 2C19 activity – biochemical, luminescence, ADME assay, primary screen | inhibition, % at 5 µM | CYP2C19 Supersomes, luciferin-H EGE luminescence, 30 min | AID 778, 2007 | P33261 | 96,000 tested, 21% active;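 active = CYP2C19 inhibition above a set limit at 5 µM in the primary screen, cut at about 50% in these data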
Target sequence (P33261 whole entry, looked up): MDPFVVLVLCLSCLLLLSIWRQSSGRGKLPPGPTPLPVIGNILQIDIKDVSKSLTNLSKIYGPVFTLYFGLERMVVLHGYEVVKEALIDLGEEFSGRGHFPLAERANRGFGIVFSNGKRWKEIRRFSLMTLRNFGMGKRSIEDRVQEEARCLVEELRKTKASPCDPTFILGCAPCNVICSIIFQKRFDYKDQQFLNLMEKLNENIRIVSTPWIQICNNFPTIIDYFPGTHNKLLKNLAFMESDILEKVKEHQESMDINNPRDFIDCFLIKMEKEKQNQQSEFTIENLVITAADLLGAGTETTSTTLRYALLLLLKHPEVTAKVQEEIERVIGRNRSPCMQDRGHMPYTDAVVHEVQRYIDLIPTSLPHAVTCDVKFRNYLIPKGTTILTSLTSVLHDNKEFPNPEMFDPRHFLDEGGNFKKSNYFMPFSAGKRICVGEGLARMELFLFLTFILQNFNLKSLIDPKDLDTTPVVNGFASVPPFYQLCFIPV
CYP2C9 inhib: blockers of cytochrome P450 2C9 activity – biochemical, luminescence, ADME assay, primary screen. CYP2C9 Supersomes, luciferin-H conversion. inhibition, % at 5 µM. 96,000 tested, 20% active. AID 777, 2007;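 active = blocking of liver enzyme CYP2C9 beyond about 50% at 5 µM, limit read from the data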
CYP2C19 act: human CYP2C19 activators, primary screen, biochemical, luminescence; Cytochrome P450 2C19 (Homo sapiens), P33261; recombinant CYP2C19, luciferin-H EGE luminescence; stronger effect = higher value; 0 = fully inhibited enzyme, 1 = untreated enzyme; activation factor at 5 µM; 96,000 tested, under 10 active;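 active = activation factor of at least 2 at 5 µM in the primary screen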
CYP2C9 act: human CYP2C9 activators, primary screen, biochemical, luminescence; Cytochrome P450 2C9 (Homo sapiens), P11712; recombinant CYP2C9, luciferin-H conversion; stronger effect = higher value; factor 1 = untreated enzyme, 0 = blocked; activation factor at 5 µM; 96,000 tested, 1.4% active;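 active = activation factor of 2 or more for CYP2C9 at a 5 µM dose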
Cav3 T inh: Cav3.2 calcium influx blockers – cell-based, Fluo-4 calcium fluorescence, FDSS, MLSMR library, primary screen | Cav3.2-expressing cells; stronger effect = lower value | B-score at 10 µM | 100,000 tested, 4% active | Voltage-dependent T-type calcium channel subunit alpha-1H (Homo sapiens), O95180;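 active = single-dose well whose peak fluorescence ratio is a statistical outlier from its plate by either plate-standardised score or position-corrected B-score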
Each line names hits and unclear results; the compound was inactive in the other large screens.

COc1ccc(C2C(C#N)=C(SCC(=O)Nc3ccc(C)cc3)NC3=C2C(=O)CC(C)(C)C3)cc1 (stereo not given)	none
CCOc1c(C)cc2[nH]c(CCC(=O)O)nc2c1C	none (no result: CYP2C19 inh, CYP2C9 inhib, CYP2C19 act, CYP2C9 act)
CCn1c(SCc2cccc(C)c2)nnc1-c1ccc(C)cc1	CYP2C19 inh 86
CC1(C)NC(=O)N(CC(=O)O)C1=O	none
COc1ccc(S(=O)(=O)Nc2cc(C)ccn2)cc1	none
Cc1c(C(=O)NCC2COc3ccccc3O2)oc2ccc(S(=O)(=O)N3CCOCC3)cc12 (stereo not given)	CYP2C9 inhib 56 (no result: Cav3 T inh)
O=C(NCC1COc2ccccc2O1)C1CCC(CNc2c(N3CCCCC3)c(=O)c2=O)CC1 (stereo not given)	none
COc1ccc(CCC(=O)NCc2cn3ccsc3n2)cc1	none (no result: CYP2C19 inh, CYP2C9 inhib, CYP2C19 act, CYP2C9 act)
Cc1ccc(-n2nc(C)c(NS(=O)(=O)c3ccccc3)c2C)cc1C	CYP2C9 inhib 96
CCOC(=O)c1cnc(SC2CCc3ccccc3C2=O)nc1N (stereo not given)	CYP2C19 inh 81
O=C(CN1CCN(c2ccccc2F)CC1)Nc1ccccc1F	CYP2C19 inh 88, CYP2C9 inhib 80 (no result: Cav3 T inh)
O=C(c1c(Cl)nc2sccn12)N1CCN(c2cccc(Cl)c2)CC1	CYP2C19 inh 82.9, CYP2C9 inhib 68.6
CCN(c1ccccc1)S(=O)(=O)c1cnc[nH]1	CYP2C19 inh 98.4, CYP2C9 inhib 100.0
COc1ccc(CNC(=O)C/C(C)=N/NC(=O)C(c2ccccc2)c2ccccc2)cc1	CYP2C9 inhib 55.5, Cav3 T inh -4.25
Cc1nc2ccc(N)cc2c(=O)n1Cc1ccc(Cl)cc1	CYP2C19 inh 99, CYP2C9 inhib 84
CCc1nnc(NC(=O)c2ccc(Cl)c(S(=O)(=O)N3CCc4ccccc43)c2)s1	CYP2C19 inh 75, CYP2C9 inhib 81
Cc1ccc(C2(C)NC(=O)N(CCOc3ccccc3)C2=O)cc1 (stereo not given)	CYP2C19 inh 76.9, Cav3 T inh -3.28
COC(=O)NCCOC(=O)N(O)c1ccc(Br)cc1	CYP2C19 inh 68
CCC(=O)N(CCC1(C(C)C)CCOC(C)(C)C1)Cc1ccco1 (stereo not given)	CYP2C19 inh 59
CCOC(=O)C1=C(C)NC(=O)NC1C(C)C (stereo not given)	none (no result: CYP2C19 inh, CYP2C9 inhib, CYP2C19 act, CYP2C9 act)
COCCn1c(C)cc(C(=O)CN2C(=O)NC3(CCCCCCC3)C2=O)c1C	CYP2C9 act 3.9
Cc1ccc(C)c(OCC(=O)Nc2ccc3c(c2)OCO3)c1	none (no result: Cav3 T inh)
Cc1cc(C)n(S(=O)(=O)c2cc(C(=O)O)c(Cl)cc2Cl)n1	none
CCN(CC(=O)Nc1ccc2c(c1)OCCO2)S(=O)(=O)c1cccs1	CYP2C19 inh 62, CYP2C9 inhib 85
COc1ccc(-n2nnnc2Sc2ccc(S(=O)(=O)N3CCOCC3)cn2)cc1	none
COc1ccc(NC(=O)c2c(NC(=O)CNCc3ccco3)sc3c2CCC3)cc1	CYP2C19 inh 63, CYP2C9 inhib 93
Cc1ccccc1-n1nc2c(c1NC(=O)COc1ccc(Cl)cc1)CS(=O)C2 (stereo not given)	CYP2C19 inh 100 (no result: Cav3 T inh)
COc1ccc(C2c3c(oc4ccccc4c3=O)C(=O)N2Cc2ccncc2)cc1 (stereo not given)	CYP2C9 inhib 59
Cc1ccc(CNc2oc(-c3cccs3)nc2C#N)cc1	CYP2C9 inhib 78
O=C(Cc1cn2ccsc2n1)NCCc1ccc(F)cc1	CYP2C19 inh 72
CS(=O)(=O)N1c2ccccc2[C@@]2(Br)C[C@H]3C(=O)N[C@@H](Cc4ccccc4)C(=O)N3[C@@H]12	none (no result: CYP2C19 inh, CYP2C9 inhib, CYP2C19 act, CYP2C9 act)
COC/C=C/C1=CC2=CC(=O)C(C)(OC(=O)c3cnc4ccccc4n3)C(=O)C2=CN1CCc1c[nH]c2ccccc12 (stereo not given)	none (no result: CYP2C19 inh, CYP2C9 inhib, CYP2C19 act, CYP2C9 act)
CC1CCN(C(=S)NCCc2ccccc2)CC1	CYP2C19 inh 73.1
Cn1c(C(=O)O)c(CC(=O)Nc2ccc3c(c2)OCCO3)c2ccccc21	CYP2C19 inh 59.2, CYP2C9 inhib 65.0
Clc1ccc(CN2CCN(c3ncnc4scc(-c5cccs5)c34)CC2)cc1	CYP2C19 inh 83.5
CC(C)N1C(=S)SC2CS(=O)(=O)C=C21 (stereo not given)	none
CC(=O)N1N=C(c2cccc([N+](=O)[O-])c2)OC1c1ccccc1Cl (stereo not given)	CYP2C19 inh 62, CYP2C9 inhib 86
Cc1ccc(C(C)C)c(OCc2nnc(SCC(=O)Nc3ncc(C)s3)n2C)c1	none
CCOC(=O)N1CCN(c2c(Nc3cc(C)[nH]n3)c(=O)c2=O)CC1	none
CCN1CCN(C2=NC(=O)/C(=C/c3ccc(C)o3)S2)CC1	none
O=C(CCCOc1ccccc1)Nc1ccc2c(c1)OCCO2	CYP2C19 inh 81, CYP2C9 inhib 55
Cn1c(SCC(=O)c2ccc3c(c2)Cc2ccccc2-3)nnc1-c1ccccc1	none
CCCOc1cc2c(C#N)c(N3CCCC3)nc(N)c2c(N)n1	none (no result: CYP2C19 inh, CYP2C9 inhib, CYP2C19 act, CYP2C9 act)
CCCC1C(C#N)=C(N)Oc2cc(C)n(C)c(=O)c21 (stereo not given)	none
Cc1cc2oc(=O)cc(CN3CCCc4ccccc43)c2cc1C	CYP2C19 inh 96, CYP2C9 inhib 96
Cc1cccc(N(CC(=O)NC2CCCC2)C(=O)CCCC(=O)Nc2ccccn2)c1	CYP2C19 inh 78, CYP2C9 inhib 62
COc1ccc(OC)c(NC(=O)c2c(NC(=O)CNCc3ccco3)sc3c2CCC3)c1	CYP2C9 inhib 65
CCOc1ccc(-c2nc(N)ncc2-c2ccccc2)c(O)c1	none
COc1ccc(C)cc1S(=O)(=O)NCCC1=CCCCC1	none
O=C(CC1(O)C(=O)Nc2cc(Cl)cc(Cl)c21)c1ccncc1 (stereo not given)	none (no result: CYP2C19 inh, CYP2C9 inhib, CYP2C19 act, CYP2C9 act)
Cc1ccc(C(=O)ON=C2CCN(c3ccc([N+](=O)[O-])cc3)CC2)cc1	none
CC(=O)Nc1ccc(NC(=O)c2ccccc2CC[N+](=O)[O-])cc1	none
Cc1ccc(OCC(=O)N/N=C/c2cn[nH]c2-c2ccc(Cl)c(Cl)c2)cc1	CYP2C9 inhib 52
C=C(C)CSc1nc2nc(C)cc(C)n2n1	none
COc1ccc(N(CC(=O)NCc2ccccc2)S(=O)(=O)c2c(C)nn(C)c2C)cc1	CYP2C19 inh 85.0
CCSc1nc2c(c(=O)[nH]1)C(c1ccncc1)C(C(=O)OC)=C(C)N2 (stereo not given)	CYP2C19 inh 76, CYP2C9 inhib 52 (no result: Cav3 T inh)
CC(C)N(C(=O)CSc1nc2ccccc2n1-c1ccccc1)C(C)C	CYP2C19 inh 51 (no result: CYP2C9 inhib, CYP2C9 act)
COc1ccc(OCC(=O)N2CCN(C(=O)c3cccc4ccccc34)CC2)cc1	none
COc1ccccc1NC(=O)NS(=O)(=O)c1ccc(C)cc1	none
CC(NC(=O)Nn1cnnc1)(C(F)(F)F)C(F)(F)F	none
CC(C)NC(=O)C1CC(=O)N(c2ccc(F)c(Cl)c2)C1 (stereo not given)	none
CCCNC(=O)C1CCN(S(=O)(=O)c2ccc(-c3nn[nH]n3)cc2)CC1	CYP2C9 inhib 83.2
CCC1=C/C(=C/N(C)c2ccccc2)C(=O)S1	none
CCN(C(=O)CCc1nc(-c2ccccc2F)no1)c1cc(OC)ccc1OC	CYP2C19 inh 94, CYP2C9 inhib 94

Screens as filed in PubChem BioAssay.
